The values that follow come from PubChem BioAssay (Tox21).

Inconclusive results are not listed. A call without a number means that no potency is given here. Active and inactive are the calls of the source. The call rests on the fitted dose curve; in most records, active means well fitted cell-killing curve with a large enough effect in the repeat runs; inconclusive means weak or mixed curves, or effect the other way; inactive means flat fitted curve, though single readings scatter.
Potency means the concentration at half of the fitted maximal effect.

The test in a line: qHTS RealTime-Glo MT Cell Viability Assay in HEK293 cells - 16 hour (AID 1224872). Further: nearly all actives have a fitted effect of over 50% in size. The note with it: RealTime-Glo luminescence; series mostly up to 76.8 µM. From the text:
National Center for Advancing Translational Sciences [NCATS]
NIH Chemical Genomics Center [NCGC]
U.S. Environmental Protection Agency [EPA]
National Institutes of Environmental Health Sciences [NIEHS]
National Toxicology Program [NTP]
U.S. Food and Drug Administration [FDA]
Measure of cell viability is critical in the cell-base assay. Analysis of cell viability is necessary for the characterization of cell responses to cytotoxic drugs and environmental stress. A RealTime-Glo MT Cell Viability Assay to monitor cell viability in real time of continues cell culture during 40 hours of compound treatment was used to screen Tox21 10K library compounds in Hek293 cells. The RealTime-Glo MT Cell Viability Assay is a nonlytic, homogeneous, bioluminescent method to measure cell viability in real time using a simple, plate-based method. The assay involves adding NanoLuc luciferase and a cell-permeant prosubstrate to cells in culture. Viable cells reduce the proprietary prosubstrate to generate a substrate for NanoLuc luciferase. This substrate diffuses from cells into the surrounding culture medium, where it is rapidly used by the NanoLuc Enzyme to produce a luminescent signal. The signal correlates with the number of viable cells, making the assay well suited for cytotoxicity studies.
Tox21 Assay Protocol Summary:
The mixture of Hek293 cell suspension and reagents were dispensed at 600cells/6 ul/well in 1536-well tissue culture treated black solid bottom plates using a Multidrop dispenser. After the assay plates were incubated at a 37 C/5% CO2 incubator for 5 hours, 23 nL of compounds dissolved in DMSO, positive and negative controls was transferred to the assay plate by a pintool work station. The plates were incubated at 37 C for 40 hours. The luminescence intensity were measured at 0h, 8h, 16h, 24h, 32h and 40h time points using ViewLux plate reader during compound treatment.
Regarding `CCCCP(CCCC)CCCC`, the Potency entry is “inactive”.
For `N#CC(O)c1ccccc1` (stereo not given) the value was “inactive”; for `CN/C(=N\[N+](=O)[O-])NCC1CCOC1` (stereo not given), “inactive”.
Turning to `CC(Oc1ccc(Oc2ncc(C(F)(F)F)cc2Cl)cc1)C(=O)O` (stereo not given), the Potency result is “inactive”.
For `CC(=O)[C@H]1CC[C@H]2[C@@H]3CC[C@H]4C[C@H](O)CC[C@]4(C)[C@H]3C(=O)C[C@]12C` the value was “inactive”.
Consider `CCc1cc2c(s1)-n1c(C)nnc1CN=C2c1ccccc1Cl`, for which the Potency entry is “inactive”.
For `CNNC` the value was “inactive”; for `CCS(=O)(=O)CCSP(=O)(OC)OC`, “inactive”; for `O=C(O)c1cccc(Cl)c1`, “inactive”.
Next, `CCC(=O)c1ccccc1`: “inactive”; `Cc1cnc[nH]1`: “inactive”.
For `CCOC(=O)C(c1c(O)c2ccccc2oc1=O)c1c(O)c2ccccc2oc1=O` the value was “inactive”; for `C[C@]12CC[C@H]3[C@@H](CC=C4C[C@@H](O)CC[C@@]43C)[C@@H]1CC[C@@H]2O`, “inactive”; for `O=C(Cc1ccccc1)OCc1ccccc1`, “inactive”.
`CCCCC(=O)Cl`: the Potency entry is “inactive”.
For `CCCSC(=O)N(CCC)CCC` the value was “inactive”; for `C=CC1CC=CCC1` (stereo not given), “inactive”; for `CN1CCC(O)(c2ccc(F)cc2)C(C(=O)c2ccc(F)cc2)C1` (stereo not given), “inactive”.
Take `CCOP(=S)(OCC)Oc1ncn(-c2ccccc2)n1`: the Potency entry was “inactive”.
Next, `CC(C)CC(N(C)C)C1(c2ccc(Cl)cc2)CCC1` (stereo not given): “inactive”.
Next, `Nc1ccccc1Cl`: “inactive”.
Next, `Nc1cnn(-c2ccccc2)c(=O)c1Cl`: “inactive”; `CN1CCN(C(=O)O[C@H]2c3nccnc3C(=O)N2c2ccc(Cl)cn2)CC1`: “inactive”; `CNC(=O)Oc1cccc(C(C)C)c1`: “inactive”.
As to `O=S(=O)(O)C(F)(F)C(F)(F)C(F)(F)C(F)(F)C(F)(F)C(F)(F)F`, the Potency entry was “inactive”.
On to `Cc1nnc2n1-c1sc(CCC(=O)N3CCOCC3)cc1C(c1ccccc1Cl)=NC2`, for which the Potency entry is “inactive”.
For `O=C(O)C(Br)CBr` (stereo not given) the value was “inactive”; for `CN1CCC(N(Cc2ccccc2)c2ccccc2)CC1`, “inactive”; for `[Cl][Sn]([Cl])([Cl])[Cl]`, “inactive”.
Turning to `Cc1nc(N)nc(N)n1`, the Potency entry was “inactive”.
Turning to `COP(=S)(OC)Oc1c(Cl)cc(C)cc1Cl`, the Potency entry was “inactive”.
For `N#CCBr` the value was “inactive”.
Next, `O=C(Oc1ccc(Br)cc1)N1CCN2CCC1CC2`: “inactive”; `Fc1cc(Br)ccc1CBr`: “inactive”; `CN(C)CCc1ccc(O)cc1`: “inactive”.
For `CCCSP(=O)(OCC)Oc1ccc(Br)cc1Cl` (stereo not given) the value was “inactive”; for `ClC(Cl)(Cl)C(Cl)(Cl)Cl`, “inactive”.
Turning to `COc1cccc2c1cc([N+](=O)[O-])c1c(C(=O)O)cc3c(c12)OCO3`, the Potency is 12.3 µM (active).
As for `N#Cc1c(Cl)cccc1Cl`, the Potency entry is “inactive”.
For `CCOC(=O)NC(=S)Nc1ccccc1NC(=S)NC(=O)OCC` the value was “inactive”.
